Assay [1] relates to Wnt5a (protein binding on small-molecule microarray). Description: small molecules binding Wnt5a protein – biophysical, small-molecule microarray, 635/667 nm fluorescence, primary screen (AID 1142).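 Also: fluorescence read at 667 nm with signal to noise per printed feature.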 The settings on record: 635 nm fluorescence, higher = more signal.
Assay [2] in a line: ATP-based viability of Huh7 replicon cells – cell-based, CellTiter-Glo luminescence, basal, 48 h, cytotoxicity control for HCV replication inhibitor project, primary screen (AID 1143).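 Also: Huh7 hepatoma cells carrying a hepatitis C replication reporter with no stimulus; test concentration not given here.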 The settings on record: higher = more signal, called active from +8 up or from −8 down.
Assay [3] is described as follows: Pseudomonas biofilm growth suppression – PAO1 strain, BacTiter-Glo luminescence, LB-PBS, primary screen (AID 1144). The settings on record: P. aeruginosa PAO1 biofilm, 12 h, higher = more signal.
A short description of assay [4]: basal CRE-LacZ reporter activity in PC12 – cell-based, unstimulated, primary screen (AID 1145). The settings on record: no forskolin, luminescence, 4.5 h, higher = more signal, called active from +8 up or from −8 down.
Assay [5] is described as follows: forskolin-driven CRE-LacZ activity in PC12 – cell-based, CRE-LacZ reporter, forskolin-stimulated, primary screen (AID 1146).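 Also: PC12 cells with 6xCRE LacZ reporter stimulated by forskolin 10 µM; beta-galactosidase reporter signal reflecting CREB driven transcription.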 The settings on record: luminescence, 4.5 h, higher = more signal, called active from +8 up or from −8 down.
The target in assay [6] is Streptavidin (Streptomyces avidinii) (UniProt P22629). Description: compounds binding control protein streptavidin – biophysical, small-molecule microarray, 635/667 nm fluorescence, artefact control for SMM compound annotation, primary screen (AID 1147).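 Also: signal reflects streptavidin binding to arrayed compounds as a control protein.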 The settings on record: higher = more signal.
A short description of assay [7]: probe aInhba binding on compound microarray – biochemical, small-molecule microarray, 635/667 nm fluorescence, primary screen (AID 1148).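 Also: score merges 667nm spot fluorescence with signal-to-noise for antibody binding to printed compounds.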 The settings on record: higher = more signal.
Assay [8] concerns the target Torsin-1A (Homo sapiens) (UniProt O14656). Description: TOR1A wild-type binding on microarray – cell lysate, small-molecule microarray, lysate, 635/667 nm, primary screen (AID 1149). The conditions noted are these: COS7 hTOR1A-WT lysate, 635 nm fluorescence, higher = more signal.
Assay [9] shares this target. Description: torsin A mutant lysate binding on microarrays – cell lysate, small-molecule microarray, COS7 lysate, 635/667 nm fluorescence, primary screen (AID 1150).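 Also: score pools 667 nm emission and signal to noise measuring lysate protein binding.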 The settings on record: COS7 hTOR1A mutant lysate, 635 nm fluorescence, higher = more signal.
In assay [10] the test system is Sonic hedgehog protein (Shh). Description: Sonic hedgehog microarray binding compounds – biochemical, small-molecule microarray, 635/667 nm fluorescence, primary screen (AID 1151).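 Also: Shh protein binding to compounds spotted on small-molecule microarray slides; score combines spot fluorescence intensity with signal-to-noise across triplicate slides.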 The settings on record: 635 nm fluorescence, higher = more signal.

Activity calls are given as the source filed them. Unless noted, no rule for the calls is given here.

Torsin-1A (Homo sapiens), sequence (O14656 whole entry, looked up): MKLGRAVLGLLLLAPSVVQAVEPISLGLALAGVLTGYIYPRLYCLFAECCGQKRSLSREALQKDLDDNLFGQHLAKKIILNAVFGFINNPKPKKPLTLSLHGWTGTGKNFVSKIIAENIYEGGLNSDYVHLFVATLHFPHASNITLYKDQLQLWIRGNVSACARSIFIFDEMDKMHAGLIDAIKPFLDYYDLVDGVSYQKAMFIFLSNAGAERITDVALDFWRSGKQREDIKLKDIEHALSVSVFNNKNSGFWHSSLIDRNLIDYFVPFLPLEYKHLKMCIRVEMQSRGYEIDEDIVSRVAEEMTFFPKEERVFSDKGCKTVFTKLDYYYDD
Streptavidin (Streptomyces avidinii), sequence (P22629 whole entry, looked up): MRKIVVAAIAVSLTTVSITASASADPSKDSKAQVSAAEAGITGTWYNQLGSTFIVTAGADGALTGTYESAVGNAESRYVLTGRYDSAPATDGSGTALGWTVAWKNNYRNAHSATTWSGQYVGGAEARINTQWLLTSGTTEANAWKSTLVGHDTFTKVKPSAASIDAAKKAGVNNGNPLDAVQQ

For the molecule `CO[C@H]1O[C@H](CO)[C@@H](OC(=O)Nc2ccc(Br)cc2)[C@@H]2OC(=O)[C@H](Cc3cccc(Br)c3)C/C=C/C[C@@H](Cc3cccc(Br)c3)C(=O)O[C@@H]12`, the composite z-score in assay [1] was -0.149; in assay [6], -0.174; in assay [7], 0.0387; with Torsin-1A (Homo sapiens) [8], -0.541; in the assay with Torsin-1A (Homo sapiens) [9], 0.384; in [10], 1.58. Also, the z-score in assay [2] was -5.6 (inactive); in assay [3], -2.06 (inactive); in [4], -0.878 (inactive); in assay [5], 0.243 (inactive).

For `COC(=O)[C@@]1(Cc2ccc(OC)cc2)[C@H]2c3cc(C(=O)N(C)C)n(Cc4ccc(C(F)(F)F)nc4)c3C[C@H]2CN1C(=O)c1ccccc1`, the composite z-score in assay [1] is 0.24; in assay [6], 0.365; in [7] it was 0.397; with Torsin-1A (Homo sapiens) [8] it was -0.0912; with Torsin-1A (Homo sapiens) [9], 0.0628; in assay [10], -0.709. Besides, the z-score in assay [2] was 0.398 (inactive); in assay [3] it was -0.123 (inactive); in assay [4] it was 0.59 (inactive); in [5] it was 1.54 (inactive).

Take `COC(=O)[C@]1(Cc2ccccc2)N=C(c2ccc(OCCCO)cc2)O[C@@H]1c1ccccc1N=[N+]=[N-]`: the composite z-score was 0.501 in [1]; 0.291 in [6]; -0.0221 in assay [7]; -0.0019 in the assay with Torsin-1A (Homo sapiens) [8]; 0.0366 with Torsin-1A (Homo sapiens) [9]; 0.354 in assay [10]. For the same molecule, the z-score is -5.26 (inactive) in assay [2], -0.441 (inactive) in [3], 1.34 (inactive) in assay [4] and -1.47 (inactive) in [5].

`COc1ccc([Si](C)(C)[C@@H]2[C@@H](CCn3cc(CCO)nn3)O[C@]3(C(=O)N(Cc4cccc(N5C(=O)c6cccc7cccc5c67)c4)c4ccccc43)[C@H]2C)cc1`: the composite z-score in assay [1] is 0.206; in assay [6], 0.942; in assay [7] it was -0.0589; with Torsin-1A (Homo sapiens) [8], 0.119; in the assay with Torsin-1A (Homo sapiens) [9], 0.141; in assay [10], 2.08. Moreover, the z-score in [2] was -7.96 (inactive); in assay [3], 0.000859 (inactive); in [4] it was 2.93 (inactive); in [5] it was -1.45 (inactive).

Take `COc1ccc(-c2cc3c(c(Cc4ccccc4)n2)[Si](C(C)C)(C(C)C)OC3)cn1`: the composite z-score in assay [1] was -0.153; in [6], -0.32; in [7] it was -0.215; with Torsin-1A (Homo sapiens) [8] it was -0.0113; with Torsin-1A (Homo sapiens) [9], -0.729; in [10] it was -0.093. For the same molecule, the z-score in [2] is -1.03 (inactive); in [3], 0.2 (inactive); in assay [4], -0.141 (inactive); in [5], 0.877 (inactive).

With `C[C@H]1C2[C@H](Cc3ccccc3)NC(=O)[C@]23C(=O)NCC(=O)N2CCC[C@H]2C(=O)NC/C=C/CCC/C=C/C3[C@@H]2O[C@]12C` (stereo not given in full), the composite z-score in [1] is -0.376; in assay [6], -1.3; in assay [7] it was -0.179; with Torsin-1A (Homo sapiens) [8], -0.793; in the assay with Torsin-1A (Homo sapiens) [9], -0.333; in assay [10], 0.468. The z-score in assay [2] was -1.02 (inactive); in assay [3], 0.785 (inactive); in assay [4], 1.32 (inactive); in [5], -1.25 (inactive).

`COc1cc2c(cc1O)C=[N+](Cc1cc3c(cc1Br)OCO3)CC2`: the composite z-score in [1] was -0.234; in [6], -1.88; in [7], -0.154; in the assay with Torsin-1A (Homo sapiens) [8] it was -0.39; with Torsin-1A (Homo sapiens) [9], -0.945; in assay [10], -0.216. Further, the z-score in assay [2] was -2.14 (inactive); in assay [3] it was -0.304 (inactive); in assay [4], -0.671 (inactive); in assay [5], 0.945 (inactive).

With `NC(=O)NCC#Cc1ccc2c(c1)[C@]1(C(=O)N2)[C@H](C(=O)O)[C@H]2C(=O)O[C@H](c3ccccc3)[C@H](c3ccccc3)N2[C@@H]1c1ccc(O)cc1`, the composite z-score is -0.0543 in assay [1]; 1.48 in assay [6]; 0.174 in assay [7]; -0.359 with Torsin-1A (Homo sapiens) [8]; -0.245 with Torsin-1A (Homo sapiens) [9]; 1.02 in assay [10]. For the same molecule, the z-score in assay [2] was 0.164 (inactive); in assay [3] it was -0.36 (inactive); in assay [4], 0.892 (inactive); in assay [5], -0.89 (inactive).

Consider `COC(=O)[C@@]1(CCC(=O)OC(C)(C)C)N=C(c2ccc(OCCCO)cc2)O[C@H]1c1ccccc1`, for which the composite z-score is 0.762 in assay [1]; -0.888 in assay [6]; 0.0319 in assay [7]; -0.831 with Torsin-1A (Homo sapiens) [8]; -0.275 with Torsin-1A (Homo sapiens) [9]; 0.443 in assay [10]. The z-score in [2] is -3.61 (inactive); in assay [3], -0.24 (inactive); in assay [4] it was 2.25 (inactive); in [5], -2.12 (inactive).

For the molecule `O=C1C2C=CC(C(O)C=Cc3ccc([N+](=O)[O-])cc3)N(n3cnnc3)C2C(=O)N1Cc1ccccc1` (stereo not given), the composite z-score in assay [1] stood at 0.0873; in assay [6], 1.1; in assay [7] it was 0.0589; with Torsin-1A (Homo sapiens) [8], 1.95; with Torsin-1A (Homo sapiens) [9], 2.16; in assay [10], 0.287. Further, the z-score in assay [2] was -0.274 (inactive); in assay [3], -0.871 (inactive); in assay [4] it was -0.368 (inactive); in assay [5] it was 0.343 (inactive).

Regarding `C#CCN1[C@@H](Cc2ccc(O)cc2)C(=O)O[C@H](Cc2ccccc2)[C@@H]1/C=C/C1CC1`, the composite z-score in [1] is 0.0515; in assay [6], -0.196; in assay [7] it was -0.224; with Torsin-1A (Homo sapiens) [8], 0.161; in the assay with Torsin-1A (Homo sapiens) [9], 0.364; in [10], 0.284. The z-score is -4.07 (inactive) in assay [2], 1.75 (inactive) in assay [3], 15.1 (active) in [4] and 1.42 (inactive) in assay [5].

In the case of `O=C(O)[C@H](Cc1ccccc1)n1cc(-c2ccccc2)nn1`, the composite z-score in assay [1] is 0.469; in assay [6] it was 0.572; in assay [7] it was -0.0494; in the assay with Torsin-1A (Homo sapiens) [8], 0.0641; with Torsin-1A (Homo sapiens) [9] it was 0.804; in assay [10] it was 0.172. Further, the z-score was 0.594 (inactive) in [2], 0.192 (inactive) in [3], 1.56 (inactive) in assay [4] and 0.219 (inactive) in assay [5].

Regarding `O=C1OCCC=C[C@H]2OC34C=CCN(CCN5CCOCC5)C(=O)[C@H]3N(CCCCCO)C(=O)[C@@H]4C12` (stereo not given in full), the composite z-score in assay [1] was -0.135; in assay [6], 1.38; in [7], -0.253; in the assay with Torsin-1A (Homo sapiens) [8] it was 1.14; with Torsin-1A (Homo sapiens) [9] it was 1.52; in assay [10] it was 0.139. The z-score in assay [2] was 0.201 (inactive); in [3], -0.199 (inactive); in assay [4], 1.14 (inactive); in assay [5], 0.25 (inactive).

Source of the values: PubChem BioAssay.
